Experimental data from PubChem BioAssay (NCATS).
Records with an inconclusive call do not appear. Where a call stands in place of a potency, no number is given. Calls of active or inactive are those of the source. Unless noted, calls follow the shape of the dose curve; as a rule, active = well fitted curve in the direction sought with a large enough effect; inconclusive = small, poorly fitted or top-dose-only effect, or another doubt; inactive = no such curve, though single readings can be large; an effect the other way counts as inactive or inconclusive.

Legend:
[1] = Cell Viability - HUV-EC-C (AID 542); conditions: HUV-EC-C endothelial cell viability, qHTS; series mostly up to 92.2 µM; also: nearly all actives have a fitted effect of over 35% in size
Summary of the method: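 qHTS cytotoxicity: HUV-EC-C, 1000 cells/well, 5 hr settle, compound 40 hr 37 °C, CellTiter-Glo, luminescence. AC50 via Hill equation.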

[2] = Cell Viability - Mesenchymal (AID 546); conditions: mesenchymal cells viability, qHTS; activity change, negative = cytotoxicity: at 91.7 µM (top of the series);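 also: cells exposed to compound for 40 hours before reading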
Summary of the method: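 AC50 values reflect the drop in intracellular ATP in a human kidney mesenchymal line derived from normal glomeruli. Treatment lasts 40 hr at 37 °C in complete medium, and the signal comes from CellTiter-Glo luminescence.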

[3] = MultiTox-Fluor Cytotoxicity Assay - LYMP1-001 - Live Cells (AID 947); conditions: LYMP1-001 lymphoblastoid cells, live-cell protease fluorescence viability; series mostly up to 92.2 µM
[4] = MultiTox-Fluor Cytotoxicity Assay - LYMP1-003 - Dead Cells (AID 961); conditions: LYMP1-003 lymphoblastoid cells, dead-cell protease fluorescence; series mostly up to 92.2 µM; also: nearly all actives have a fitted effect of over 70% in size
Summary of the method: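 Dead-cell protease release, detected as bis-AAF-R110 fluorescence at 485/520 nm, was measured in LYMP1-003 cells after 16 h compound treatment at 37 C. AC50 values came from Hill-modeled qHTS curves normalized to DMSO (0%) and 15 uM tetraoctylammonium bromide (100%).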

[5] = Cell Viability - LYMP1-003 - Assay at 40 hr (AID 964); conditions: LYMP1-003 lymphoblastoid viability; series mostly up to 92.2 µM; also: nearly all actives have a fitted effect of over 60% in size
Summary of the method: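 Cells were seeded at 2500 per well and incubated 5 hr at 37 C. Compounds were added across a concentration series and left 40 hr at 37 C. CellTiter-Glo was added for 30 min at room temperature before luminescence reading.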

[6] = Cell Viability - LYMP2-004 (AID 966); conditions: LYMP2-004 lymphoblastoid cell viability, qHTS; series mostly up to 92.2 µM;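 also: cells exposed to compound for 24 h; nearly all actives have a fitted effect of over 65% in size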
Summary of the method: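 Cells seeded 2500/well, rested 5 hr at 37 C, dosed across a concentration series, incubated 24 hr at 37 C, then CellTiter-Glo added for 30 min at room temperature and luminescence read. Hill fitting gave AC50.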

[7] = Cell Viability - LYMP2-011 (AID 969); conditions: LYMP2-011 lymphoblastoid cells viability; series mostly up to 92.2 µM; also: nearly all actives have a fitted effect of over 60% in size
Summary of the method: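 2500 cells/well, 5 hr 37 C; compound added, 24 hr 37 C; CellTiter-Glo 30 min RT; luminescence. qHTS concentration-response, Hill-equation AC50. Tetraoctylammonium bromide positive control.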

[8] = Cell Viability - LYMP2-013 (AID 970); conditions: LYMP2-013 lymphoblastoid cells viability; series mostly up to 92.2 µM;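 also: cells exposed to compound for 24 h at 37 °C; nearly all actives have a fitted effect of over 55% in size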
Summary of the method: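 qHTS; 2500 lymphoblastoid cells/well; 5 hr 37 C settle; cpd 24 hr 37 C; CellTiter-Glo, 30 min RT; luminescence. AC50 = Hill fit.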

[9] = Cell Viability - LYMP2-017 (AID 972); conditions: LYMP2-017 lymphoblastoid cell viability; series mostly up to 92.2 µM; also: nearly all actives have a fitted effect of over 55% in size
Summary of the method: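 2500 cells/well, 5 h 37 C; cpd 24 h 37 C in complete medium; CellTiter-Glo, 30 min RT; luminescence (ATP). AC50 via Hill fit, qHTS.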

[10] = Cell Viability - LYMP2-019 (AID 973); conditions: LYMP2-019 lymphoblastoid cell line viability; series mostly up to 92.2 µM;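 also: cells exposed to compound for 24 h at 37 °C; nearly all actives have a fitted effect of over 55% in size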
Summary of the method: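 Luminescent ATP read-out (CellTiter-Glo, 30 min room temperature) served as the viability measure after 24 hr treatment of lymphoblastoid cells at 37 C. Concentration-response data were fitted to the Hill equation for AC50.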

[11] = Cell Viability - LYMP2-023 (AID 975); conditions: LYMP2-023 lymphoblastoid cell viability; series mostly up to 92.2 µM; also: nearly all actives have a fitted effect of over 55% in size;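 as to activity change, negative = cytotoxicity: cellular ATP measured by luciferase luminescence as viability proxy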
Summary of the method: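 2500 cells/well, 5 hr 37 C; cpd 24 hr 37 C; CellTiter-Glo, 30 min RT; luminescence. qHTS conc-response, Hill fit -> AC50. Pos ctrl tetraoctylammonium bromide.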

[12] = Cell Viability - LYMP2-025 (AID 976); conditions: LYMP2-025 lymphoblastoid cell viability; series mostly up to 92.2 µM;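 also: cells exposed to compound for 24 h at 37 °C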
Summary of the method: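 Seed 2500 LYMP2-025 cells/well; 5 hr at 37 C; add compound; 24 hr at 37 C; add CellTiter-Glo; 30 min RT; read luminescence. AC50 from Hill-modelled concentration-response.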

[13] = Cell Viability - LYMP2-002 (AID 977); conditions: LYMP2-002 lymphoblastoid cell viability, qHTS; series mostly up to 92.2 µM;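 also: compound exposure lasted 24 h at 37 °C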
Summary of the method: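 Cytotoxicity is scored as concentration-dependent loss of cellular ATP in a human lymphoblastoid line after 24 hr compound treatment at 37 C. AC50 is obtained by modelling concentration-response data with the Hill equation.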

[14] = Cell Viability - LYMP2-006 (AID 978); conditions: LYMP2-006 lymphoblastoid cell viability, qHTS; series mostly up to 92.2 µM; also: nearly all actives have a fitted effect of over 60% in size
Summary of the method: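 In this cytotoxicity screen, the human lymphoblastoid line grew in complete medium with test compounds for 24 hr at 37 C. Cellular ATP served as the viability signal.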

[15] = Cell Viability - LYMP2-010 (AID 981); conditions: LYMP2-010 lymphoblastoid cell viability, qHTS; series mostly up to 92.2 µM; also: nearly all actives have a fitted effect of over 55% in size
Summary of the method: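 Luminescent ATP signal (CellTiter-Glo) served as the viability read-out. Cells of the human lymphoblastoid line were treated with compound over a concentration range for 24 hours at 37 C, and AC50 values came from Hill-equation modeling.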

[16] = Cell Viability - LYMP2-014 (AID 983); conditions: LYMP2-014 lymphoblastoid cells, viability qHTS; series mostly up to 92.2 µM;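 also: cells exposed to compound for 24 h at 37 °C; nearly all actives have a fitted effect of over 50% in size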
Summary of the method: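 Luminescent ATP signal (CellTiter-Glo, 30 min at room temperature) serves as the viability read-out after 24 hr compound exposure at 37 C. Cells were seeded at 2500 per well and settled 5 hr beforehand.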

[17] = Cell Viability - LYMP2-026 (AID 989); conditions: LYMP2-026 lymphoblastoid cell viability, qHTS; series mostly up to 92.2 µM;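 also: cells exposed to compound for 24 h at 37 °C; nearly all actives have a fitted effect of over 50% in size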
Summary of the method: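 Luminescent ATP signal (CellTiter-Glo, 30 min room temperature) measures viable lymphoblastoid cells after 24 hr compound treatment at 37 C. Decreased ATP reflects acute toxicity; AC50 values come from Hill-equation modeling.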

[18] = Cell Viability - LYMP1-002 - Assay at 40 hr (AID 994); conditions: LYMP1-002 lymphoblastoid cell viability; series mostly up to 92.2 µM; also: nearly all actives have a fitted effect of over 60% in size
Summary of the method: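 Luminescent ATP signal served as the viability readout, with decreases taken as toxicity. Cells were treated with compounds across a concentration range for 40 hours at 37 C, and AC50 values came from standard Hill modeling.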

[19] = target: Voltage-gated inwardly rectifying potassium channel KCNH2 (Homo sapiens) (UniProt Q12809); assay: qHTS Assay for Small Molecule Inhibitors of the Human hERG Channel Activity (AID 588834); conditions: U2OS BacMam hERG, FluxOR thallium flux fluorescence; series mostly up to 92.2 µM;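 also: lower thallium flux fluorescence means stronger hERG block; nearly all actives have a fitted effect of over 50% in size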
Voltage-gated inwardly rectifying potassium channel KCNH2 (Homo sapiens), sequence (Q12809 whole entry, looked up): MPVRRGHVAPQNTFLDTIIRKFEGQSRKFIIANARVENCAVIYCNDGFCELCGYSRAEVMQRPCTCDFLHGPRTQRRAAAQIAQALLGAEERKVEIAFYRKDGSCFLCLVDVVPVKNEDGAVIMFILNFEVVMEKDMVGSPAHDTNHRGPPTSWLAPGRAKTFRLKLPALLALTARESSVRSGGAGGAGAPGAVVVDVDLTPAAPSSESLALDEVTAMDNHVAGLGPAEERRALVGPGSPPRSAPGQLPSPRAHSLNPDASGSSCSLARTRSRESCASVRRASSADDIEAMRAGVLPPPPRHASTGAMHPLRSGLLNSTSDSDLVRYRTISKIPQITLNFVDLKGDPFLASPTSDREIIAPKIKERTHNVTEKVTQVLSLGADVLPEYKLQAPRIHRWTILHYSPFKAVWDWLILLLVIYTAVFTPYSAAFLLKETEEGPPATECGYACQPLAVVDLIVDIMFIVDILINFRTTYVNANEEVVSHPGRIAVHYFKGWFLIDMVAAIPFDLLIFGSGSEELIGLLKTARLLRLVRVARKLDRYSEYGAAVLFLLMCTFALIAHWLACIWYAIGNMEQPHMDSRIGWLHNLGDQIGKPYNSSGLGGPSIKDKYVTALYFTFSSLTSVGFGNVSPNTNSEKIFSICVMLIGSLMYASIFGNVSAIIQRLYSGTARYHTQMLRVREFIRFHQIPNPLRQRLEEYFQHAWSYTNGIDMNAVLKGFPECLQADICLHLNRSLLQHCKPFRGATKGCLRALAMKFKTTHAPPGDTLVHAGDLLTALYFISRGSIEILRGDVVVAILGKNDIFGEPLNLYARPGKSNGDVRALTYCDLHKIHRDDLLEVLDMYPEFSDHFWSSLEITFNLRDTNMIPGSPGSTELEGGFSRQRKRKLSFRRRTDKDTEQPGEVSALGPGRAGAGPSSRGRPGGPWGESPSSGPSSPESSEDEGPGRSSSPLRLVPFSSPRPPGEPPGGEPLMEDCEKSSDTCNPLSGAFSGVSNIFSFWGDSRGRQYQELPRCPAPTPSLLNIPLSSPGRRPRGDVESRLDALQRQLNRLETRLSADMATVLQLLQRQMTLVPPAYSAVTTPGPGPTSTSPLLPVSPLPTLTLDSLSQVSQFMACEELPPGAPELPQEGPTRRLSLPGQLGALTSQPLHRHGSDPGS
Summary of the method: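 Blockade is seen as reduced FluxOR thallium-flux fluorescence in U2OS cells expressing hERG from a BacMam construct, in Opti-MEM with 2% FCS. Concentration-response data fitted to the Hill equation for AC50.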

[20] = qHTS assay for small molecule disruptors of the mitochondrial membrane potential - 5 hr assay (AID 651755; calls by dose curve; also: nearly all actives have a fitted effect of over 40% in size); conditions: JC-1-type ratio dye; series mostly up to 92.2 µM
Summary of the method: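 HepG2, 2,000 cells/well, overnight attach; cpd or DMSO 5 hr, 37C/5% CO2; Mito-MPS 30 min 37C; fluor 490/535 + 540/590 nm.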
Potency is read from the fitted curve at half-maximal effect.

SMILES | Potency [1] | Potency [2] | Potency [3] | Potency [4] | Potency [5] | Potency [6] | Potency [7] | Potency [8] | Potency [9] | Potency [10] | Potency [11] | Potency [12] | Potency [13] | Potency [14] | Potency [15] | Potency [16] | Potency [17] | Potency [18] | Potency [19] | Potency [20]
Nc1ccc2cc3ccccc3cc2c1 | inactive | inactive | inactive | inactive | inactive | inactive | inactive | inactive | inactive | inactive | inactive | inactive | inactive | inactive | inactive | inactive | inactive | inactive | 5.01 µM (active) | 3.76 µM (active)
CCC(C)Nc1ccc(NC(C)CC)cc1 (stereo not drawn) | 10 µM (active) | 12.6 µM (active) | 12.6 µM (active) | 12.6 µM (active) | 10 µM (active) | 6.31 µM (active) | 6.31 µM (active) | 6.31 µM (active) | 3.98 µM (active) | 5.01 µM (active) | 6.31 µM (active) | 7.94 µM (active) | 3.98 µM (active) | 5.01 µM (active) | 3.16 µM (active) | 5.01 µM (active) | 7.94 µM (active) | 15.8 µM (active) | 14.1 µM (active) | 59.6 µM (active)
Cc1cc(O)c(C(C)(C)C)cc1Sc1cc(C(C)(C)C)c(O)cc1C | 39.8 µM (active) | 15.8 µM (active) | 31.6 µM (active) | 31.6 µM (active) | 39.8 µM (active) | 31.6 µM (active) | 39.8 µM (active) | 31.6 µM (active) | 50.1 µM (active) | 39.8 µM (active) | 50.1 µM (active) | 39.8 µM (active) | 31.6 µM (active) | 31.6 µM (active) | 31.6 µM (active) | 39.8 µM (active) | 25.1 µM (active) | 39.8 µM (active) | 39.8 µM (active) | 16.8 µM (active)
O=Cc1ccc(Cl)c(Cl)c1 | inactive | inactive | inactive | inactive | inactive | inactive | inactive | inactive | inactive | inactive | inactive | inactive | inactive | inactive | inactive | inactive | inactive | inactive | inactive | inactive
O=[N+]([O-])c1cc([N+](=O)[O-])c2ccc(S(=O)(=O)O)cc2c1O | inactive | inactive |  | inactive | inactive | inactive | inactive | inactive | inactive | inactive | inactive | inactive | inactive | inactive | inactive | inactive | inactive | inactive |  | inactive
O=C1OC2(c3cc(Br)c(O)c(Br)c3Oc3c2cc(Br)c(O)c3Br)c2c(Cl)c(Cl)c(Cl)c(Cl)c21 |  |  |  |  | inactive |  | inactive |  | inactive |  | inactive |  |  | inactive | inactive | inactive | inactive | inactive | 3.98 µM (active) | 
